We go through 40 compounds from the supplement of paper PMC9942566.

Structures are written as SMILES. Counter-ions that a name gives are not always drawn. ± gives the standard deviation of the averaged measurements.

The first assay concerns Serratia marcescens K904 PosmB-luxCDABE reporter (pMQ747). The experiment in a line: PosmB-lux reporter fold induction (RLU/OD600 relative to no-compound control), highest over Biolog concentrations; higher = stronger reporter activation. As to conditions: Biolog plate: PM11; well positions: C1-4; ΔrcsB mutant CMS5177; 4 h. How it is done:
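Serratia marcescens K904 (wild type) or its isogenic ΔrcsB mutant, carrying the Rcs-dependent PosmB-luxCDABE reporter plasmid pMQ747, was grown in LB at OD600 0.1 in Biolog Phenotype MicroArray plates PM11-20 for 4 h at 30-32°C. Each compound is present at 3-4 proprietary concentrations (not stated); per the Fig. S1 legend the value given is the highest fold over those wells. Three independent trials.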
For `Cc1c(N)nc([C@H](CC(N)=O)NC[C@H](N)C(N)=O)nc1C(=O)N[C@H](C(=O)N[C@H](C)[C@@H](O)[C@H](C)C(=O)N[C@H](C(=O)NCCc1nc(-c2nc(C(=O)NCCC[S+](C)C)cs2)cs1)[C@@H](C)O)[C@@H](OC1OC(CO)C(O)C(O)C1OC1OC(CO)C(O)C(OC(N)=O)C1O)c1cnc[nH]1` (stereo not given in full) [Bleomycin], the “PosmB-lux reporter fold induction” value worked out at 0.988 ± 0.1.

Still in this assay, the particulars now being: Biolog plate: PM11; well positions: G9-12; ΔrcsB mutant CMS5177; 4 h.
`O=[Te]([O-])[O-].[K+].[K+]` [Potassium tellurite]: the “PosmB-lux reporter fold induction” value was 1.14 ± 0.19.

The assay is the same for the next values; noted with them: Biolog plate: PM13; well positions: A9-12; ΔrcsB mutant CMS5177; 4 h.
With `[Cl][Ni][Cl]` [Nickel chloride], the “PosmB-lux reporter fold induction” value worked out at 1.06 ± 0.2.

Staying with this assay, now noted: Biolog plate: PM13; well positions: B9-12; ΔrcsB mutant CMS5177; 4 h.
With `CCn1cc(C(=O)O)c(=O)c2cc3c(cc21)OCO3` [Oxolinic acid], the “PosmB-lux reporter fold induction” value worked out at 4.3 ± 0.48.

Still in this assay, the particulars now being: Biolog plate: PM13; well positions: E5-8; ΔrcsB mutant CMS5177; 4 h.
For the compound `CN[C@@H]1[C@@H](O)[C@@H](O[C@@H]2[C@@H](O)[C@H](O[C@H]3O[C@H]([C@@H](C)O)[C@@H](O)[C@H](O)[C@H]3N)[C@@H](N)C[C@H]2N)OC[C@]1(C)O` [Geneticin (G418)], the “PosmB-lux reporter fold induction” value amounted to 1.34 ± 0.41.

Still in this assay, the particulars now being: Biolog plate: PM14; well positions: B5-8; ΔrcsB mutant CMS5177; 4 h.
Take `CCCCc1ccc(C(=O)O)nc1` [Fusaric acid]: the “PosmB-lux reporter fold induction” value is 1 ± 0.025.

The same assay, now with this note: Biolog plate: PM14; well positions: B9-12; ΔrcsB mutant CMS5177; 4 h.
Consider `O=[As]([O-])([O-])[O-].[Na+].[Na+].[Na+]` [Sodium arsenate], for which the “PosmB-lux reporter fold induction” value turned out to be 0.724 ± 0.054.

The same assay, now with this note: Biolog plate: PM14; well positions: C9-12; ΔrcsB mutant CMS5177; 4 h.
For `N#CO` [Sodium cyanate], the “PosmB-lux reporter fold induction” value came to 1.38 ± 0.44.

The assay is the same for the next values; noted with them: Biolog plate: PM14; well positions: D1-4; ΔrcsB mutant CMS5177; 4 h.
For `[Cl][Cd][Cl]` [Cadmium chloride], the “PosmB-lux reporter fold induction” value came to 0.871 ± 0.061.

Still in this assay, the particulars now being: Biolog plate: PM14; well positions: D5-8; ΔrcsB mutant CMS5177; 4 h.
For `O=C(O)CI` [Iodoacetate], the “PosmB-lux reporter fold induction” value was 0.974 ± 0.21.

The same assay, now with this note: Biolog plate: PM14; well positions: D9-12; ΔrcsB mutant CMS5177; 4 h.
`[Na+].[Na+].[O]=[Cr](=[O])([O-])[O][Cr](=[O])(=[O])[O-]` [Sodium dichromate]: the “PosmB-lux reporter fold induction” value was determined as 1.03 ± 0.33.

The assay is the same for the next values; noted with them: Biolog plate: PM14; well positions: G9-12; ΔrcsB mutant CMS5177; 4 h.
With `O=[N+]([O-])[O-].[Na+]` [Sodium nitrate], the “PosmB-lux reporter fold induction” value is 2.32 ± 0.21.

The same assay, now with this note: Biolog plate: PM15; well positions: E9-12; ΔrcsB mutant CMS5177; 4 h.
Take `C[n+]1ccc(-c2cc[n+](C)cc2)cc1` [Methyl viologen]: the “PosmB-lux reporter fold induction” value was 1.89 ± 0.16.

The same assay, now with this note: Biolog plate: PM15; well positions: G5-8; ΔrcsB mutant CMS5177; 4 h.
For the compound `[N-]=[N+]=[N-]` [Sodium azide], the “PosmB-lux reporter fold induction” value was 1.5 ± 0.15.

The assay is the same for the next values; noted with them: Biolog plate: PM15; well positions: H1-4; ΔrcsB mutant CMS5177; 4 h.
On to `O=[N+]([O-])c1ncc[nH]1` [2-Nitroimidazole], for which the “PosmB-lux reporter fold induction” value amounted to 1.51 ± 0.7.

Still in this assay, the particulars now being: Biolog plate: PM16; well positions: C1-4; ΔrcsB mutant CMS5177; 4 h.
As for `CN(C)S(=O)(=O)N(SC(F)(Cl)Cl)c1ccccc1` [dichlofluanid], the “PosmB-lux reporter fold induction” value was 2.54 ± 1.7.

The assay is the same for the next values; noted with them: Biolog plate: PM16; well positions: C9-12; ΔrcsB mutant CMS5177; 4 h.
For `CCCCCCCCCCCCCCCC[n+]1ccccc1` [cetylpyridinium], the “PosmB-lux reporter fold induction” value worked out at 1.77 ± 0.53.

Still in this assay, the particulars now being: Biolog plate: PM16; well positions: D1-4; ΔrcsB mutant CMS5177; 4 h.
`O=[N+]([O-])c1ccc(Cl)c([N+](=O)[O-])c1` [1-chloro-2,4-dinitrobenzene]: the “PosmB-lux reporter fold induction” value was determined as 1.75 ± 0.99.

The same assay, now with this note: Biolog plate: PM16; well positions: F1-4; ΔrcsB mutant CMS5177; 4 h.
Take `O=[Te]([O-])[O-].[K+].[K+]` [potassium tellurite]: the “PosmB-lux reporter fold induction” value amounted to 1.28 ± 0.43.

The same assay, now with this note: Biolog plate: PM16; well positions: F5-8; ΔrcsB mutant CMS5177; 4 h.
Regarding `O=[Se]([O-])[O-].[Na+].[Na+]` [sodium selenite], the “PosmB-lux reporter fold induction” value was determined as 1.25 ± 0.21.

Still in this assay, the particulars now being: Biolog plate: PM17; well positions: A5-8; ΔrcsB mutant CMS5177; 4 h.
In the case of `NC(CCl)C(=O)O` [b-chloro-L-alanine hydrochloride], the “PosmB-lux reporter fold induction” value amounted to 1.04 ± 0.15.

The assay is the same for the next values; noted with them: Biolog plate: PM17; well positions: B5-8; ΔrcsB mutant CMS5177; 4 h.
Consider `CNC1CC(N)C(O)C(OC2OC(CO)C(O)C3OC4(OC(C(N)CO)C(O)C(O)C4O)OC23)C1O` (stereo not given) [hygromycin B], for which the “PosmB-lux reporter fold induction” value was found to be 1.37 ± 0.19.

The same assay, now with this note: Biolog plate: PM17; well positions: C1-4; ΔrcsB mutant CMS5177; 4 h.
For the compound `Nc1ccncc1` [4-aminopyridine], the “PosmB-lux reporter fold induction” value was found to be 1.95 ± 1.4.

The same assay, now with this note: Biolog plate: PM17; well positions: D1-4; ΔrcsB mutant CMS5177; 4 h.
As for `CC1=C(C(=O)Nc2ccccc2)S(=O)(=O)CCO1` [oxycarboxin], the “PosmB-lux reporter fold induction” value was 1.01 ± 0.57.

The assay is the same for the next values; noted with them: Biolog plate: PM17; well positions: D5-8; ΔrcsB mutant CMS5177; 4 h.
In the case of `Nc1ncn[nH]1` [3-amino-1,2,4-triazole], the “PosmB-lux reporter fold induction” value stood at 5.84 ± 4.5.

Still in this assay, the particulars now being: Biolog plate: PM17; well positions: G1-4; ΔrcsB mutant CMS5177; 4 h.
On to `O=C(O)CCCc1ccc(N(CCCl)CCCl)cc1` [chlorambucil], for which the “PosmB-lux reporter fold induction” value is 1.28 ± 0.21.

The assay is the same for the next values; noted with them: Biolog plate: PM18; well positions: C9-12; ΔrcsB mutant CMS5177; 4 h.
In the case of `Oc1c(Cl)c(Cl)c(Cl)c(Cl)c1Cl` [pentachloro-phenol], the “PosmB-lux reporter fold induction” value stood at 0.784 ± 0.046.

The same assay, now with this note: Biolog plate: PM18; well positions: E5-8; ΔrcsB mutant CMS5177; 4 h.
Regarding `[O-][I+3]([O-])([O-])O` [sodium m-periodate], the “PosmB-lux reporter fold induction” value came out at 1.04 ± 0.24.

Still in this assay, the particulars now being: Biolog plate: PM18; well positions: E9-12; ΔrcsB mutant CMS5177; 4 h.
`[Cl][Sb]([Cl])[Cl]` [antimony (III) chloride]: the “PosmB-lux reporter fold induction” value amounted to 0.481 ± 0.06.

The assay is the same for the next values; noted with them: Biolog plate: PM18; well positions: G1-4; ΔrcsB mutant CMS5177; 4 h.
On to `Oc1cc(Cl)ccc1Oc1ccc(Cl)cc1Cl` [triclosan], for which the “PosmB-lux reporter fold induction” value came to 1.05 ± 0.51.

The same assay, now with this note: Biolog plate: PM18; well positions: G5-8; ΔrcsB mutant CMS5177; 4 h.
`Nc1n[nH]c(N)n1` [3,5-diamino-1,2,4-triazole (Guanazole)]: the “PosmB-lux reporter fold induction” value is 12 ± 5.6.

Still in this assay, the particulars now being: Biolog plate: PM18; well positions: H5-8; ΔrcsB mutant CMS5177; 4 h.
In the case of `Oc1ccccc1-c1ccccc1` [2-phenylphenol], the “PosmB-lux reporter fold induction” value came out at 1.22 ± 0.42.

Staying with this assay, now noted: Biolog plate: PM18; well positions: H9-12; ΔrcsB mutant CMS5177; 4 h.
As to `CC1=CC(=O)c2c(O)cccc2C1=O` [plumbagin], the “PosmB-lux reporter fold induction” value is 1.11 ± 0.53.

The assay is the same for the next values; noted with them: Biolog plate: PM20; well positions: C5-8; ΔrcsB mutant CMS5177; 4 h.
Take `CN1[C@@H]2CC[C@H]1C[C@@H](OC(=O)C(CO)c1ccccc1)C2` (stereo not given in full) [atropine]: the “PosmB-lux reporter fold induction” value is 1.49 ± 0.44.

Still in this assay, the particulars now being: Biolog plate: PM20; well positions: E5-8; ΔrcsB mutant CMS5177; 4 h.
For the compound `CCCCCCCCCCCCNC(=N)N` [dodine], the “PosmB-lux reporter fold induction” value amounted to 1.31 ± 0.24.

The same assay, now with this note: Biolog plate: PM20; well positions: F1-4; ΔrcsB mutant CMS5177; 4 h.
`O=c1cc(O)c2ccccc2o1` [4-hydroxyl-coumarin]: the “PosmB-lux reporter fold induction” value came out at 1.62 ± 0.32.

Staying with this assay, now noted: Biolog plate: PM20; well positions: G1-4; ΔrcsB mutant CMS5177; 4 h.
As to `O=C1C2CC=CCC2C(=O)N1SC(Cl)(Cl)Cl` (stereo not given) [captan], the “PosmB-lux reporter fold induction” value stood at 1.72 ± 0.34.

Still in this assay, the particulars now being: Biolog plate: PM20; well positions: G9-12; ΔrcsB mutant CMS5177; 4 h.
Take `Oc1cccc2cccnc12` [8-hydroxy-quinoline]: the “PosmB-lux reporter fold induction” value was determined as 1.84 ± 0.48.

Staying with this assay, now noted: Biolog plate: PM20; well positions: H1-4; ΔrcsB mutant CMS5177; 4 h.
Regarding `O=C1C=C2C(=CCOC2O)O1` (stereo not given) [patulin], the “PosmB-lux reporter fold induction” value amounted to 2.24 ± 1.1.

The assay is the same for the next values; noted with them: Biolog plate: PM20; well positions: H5-8; ΔrcsB mutant CMS5177; 4 h.
For `Cc1ccc(N(SC(F)(Cl)Cl)S(=O)(=O)N(C)C)cc1` [tolylfluanid], the “PosmB-lux reporter fold induction” value stood at 1.7 ± 0.64.
